High-throughput results deposited in PubChem BioAssay by National Center for Advancing Translational Sciences (NCATS).
JMJD2A Tudor inh: qHTS Assay for Inhibitors of JMJD2A-Tudor Domain; Lysine-specific demethylase 4A (Homo sapiens), O75164; AlphaScreen JMJD2A-Tudor / H3K4me3 peptide binding; Potency, µM (titrated, usually from 114 µM), hits mostly inhibitors; 390,000 compounds, 4.4% hits; also: nearly all actives have a fitted effect of over 50% in size
G9a inh: qHTS Assay for Inhibitors of Histone Lysine Methyltransferase G9a. G9a H3K9 monomethylation, AlphaScreen, 2 h. Potency, µM (highest dose often 102 µM), usual class: inhibitors. 350,000 compounds, 8.8% hits. AID 504332, 2011; also: nearly all actives have a fitted effect of over 75% in size
Target sequence (Q96KQ7 913-1193 limits assumed): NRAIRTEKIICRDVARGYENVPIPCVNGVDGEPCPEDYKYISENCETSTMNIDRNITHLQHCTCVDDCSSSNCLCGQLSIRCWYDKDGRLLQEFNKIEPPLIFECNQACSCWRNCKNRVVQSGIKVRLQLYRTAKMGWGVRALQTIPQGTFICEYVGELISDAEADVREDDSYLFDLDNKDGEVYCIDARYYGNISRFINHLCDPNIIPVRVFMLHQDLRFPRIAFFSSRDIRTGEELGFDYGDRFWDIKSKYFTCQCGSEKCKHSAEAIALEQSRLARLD
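Methyltransferase reactions run at room temperature for 2 h (20 nM enzyme, 500 nM biotin-H3K9 peptide, 20 uM SAM) after a 15 min compound preincubation; product detected by AlphaScreen beads and anti-H3K9me1 antibody.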
GLS inhibitor: qHTS for Inhibitors of Glutaminase (GLS); AID 624170, 2012; Potency, µM (doses to about 45.5 µM), usual class: inhibitors; 410,000 compounds, 0.21% hits; GLS enzymatic activity, qHTS titration; Glutaminase kidney isoform, mitochondrial (Homo sapiens), O94925
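hKGA in 45 mM KH2PO4 (pH 8.2), 0.02% Tween-20 with compound, then 1mM L-Glutamine (stock as added) plus glutamate oxidase/HRP/Amplex red coupling mix. Fluorescence read initially and after 30 min at RT; signal change reflects glutamate formation.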
BAZ2B inh: qHTS Assay for Inhibitors of BAZ2B; Bromodomain adjacent to zinc finger domain protein 2B (Homo sapiens), Q9UIF8; Potency, µM (series often up to 114 µM), most hits filed as inhibitors; AID 504333, 2011; 360,000 compounds, 4.4% hits; AlphaScreen BAZ2B-H3K14Ac peptide displacement; also: nearly all actives have a fitted effect of over 60% in size
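Protein-peptide AlphaScreen: BAZ2B 50 nM, b-H3K14Ac 50 nM, 1x PBS pH 7.4 + 0.01% Tween-20. Preincubation 30 min RT; cpd 30 min RT (top 110 uM); beads 20 min RT, light-protected.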
HP1b binding inh: HTS for Inhibitors of HP1-beta Chromodomain Interactions with Methylated Histone Tails. 390,000 compounds, 0.56% hits. AlphaScreen HP1-beta / biotin-H3K9me3 peptide binding. Chromobox protein homolog 1 (Homo sapiens), P83916. Potency, µM (top dose mostly 114 µM), hits mostly inhibitors; also: nearly all actives have a fitted effect of over 70% in size
Target sequence (P83916 whole entry, looked up): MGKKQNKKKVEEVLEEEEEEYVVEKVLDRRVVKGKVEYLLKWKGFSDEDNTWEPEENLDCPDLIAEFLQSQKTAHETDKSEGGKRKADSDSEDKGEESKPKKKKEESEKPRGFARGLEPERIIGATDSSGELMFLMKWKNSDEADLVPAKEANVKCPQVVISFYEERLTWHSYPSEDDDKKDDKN
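HP1-beta protein (50 nM final) preincubated 30 min at room temperature with biotinylated H3(1-18)K9me3 peptide (50 nM) in PBS pH 7.4, 0.01% Tween-20, then compound added for 30 min. AlphaScreen streptavidin donor/nickel chelate acceptor beads (10 ug/mL final), 30 min dark, luminescence read.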
Hits are given with their value; i = inactive; ? = inconclusive; nt = no result given; [ ] = another dose, or the depositor's remark. This is a sample that favours compounds with a hit; in the whole collection about 10% have one here. Calls follow the shape of the dose curve; as a rule, active = well fitted curve in the direction sought with a large enough effect; inconclusive = small, poorly fitted or top-dose-only effect, or another doubt; inactive = no such curve, though single readings can be large; an effect the other way counts as inactive or inconclusive.

SMILES	JMJD2A Tudor inh	G9a inh	GLS inhibitor	BAZ2B inh	HP1b binding inh
Cc1nc(NC(=O)COC(=O)/C=C/c2ccco2)c(Cl)cc1Cl	i	i[12.7 µM]	i	i	i
CCOC(=O)C1=C(C)N(c2ccc(OC)cc2)C(=O)/C1=C\c1cccs1	i	i	i	?	i
COC(=O)c1ccccc1NC(=O)CSc1nc2ccsc2c(=O)n1CCCCC(=O)O	nt	nt	i	nt	nt
C=CCn1c(CNS(=O)(=O)c2ccc(Br)cc2)n[nH]c1=S	28µM	32µM	i	i	i
O=C(Nc1nnc(SCc2cc(=O)n3cc(Cl)ccc3n2)s1)c1cccc(F)c1	i	i	i	i	i
Cc1ccc(C(=O)NNc2c3ccccc3nc3ccccc23)cc1	i	17.8µM	i	?	i
COc1cc(-c2nnc(COC(=O)c3c4c(nc5ccccc35)CCCC4)o2)cc(OC)c1OC	nt	i	nt	i	nt
COCCCNC(=O)C1CCN(c2cc(C)nc3c(-c4ccc(OC)c(OC)c4)c(C)nn23)CC1	i	i	i	i	i
COc1ccc(C(=O)N[C@H](C(=O)Nc2ccc(S(=O)(=O)N3CCOCC3)cc2)C(C)C)cc1	i[11.4 µM]	i	i	i	i
CCC(C)(C)NC(=O)c1cccc(NC(=O)C(C)C)c1	40µM	nt	i	i	i
O=C(O)CC/C(=N/NC(=O)c1cn(-c2ccccc2)nc1-c1ccccc1)C(=O)O	?	35.5µM	i	?	i
CCC(C)NC(=O)c1c(N)n(/N=C/c2ccccn2)c2nc3ccccc3nc12 (centres undefined)	i	50.1µM	i	i	i
CCCNC(=O)Cn1c(=O)oc2ccccc21	i	i	i	i	i
N#Cc1nc(-c2ccco2)oc1N1CCCC1	i	i[2.33 µM]	i	i	i
O=C1CN(C(=O)c2ccc(S(=O)(=O)N3CCCC3)cc2)C(c2ccc(F)cc2)c2cc(Br)ccc2N1 (centres undefined)	i	i	i	i	i
COCCNC(=O)CCCCCn1c(=S)[nH]c2ccccc2c1=O	?	i[12.7 µM]	nt	i	i
Cc1cc(C)n(C(=O)CNC(=O)c2ccco2)n1	i	71µM	i	i	i
CN(C)c1cc(Cl)c2nonc2c1N	?	40µM	i	50µM	?
CCOC(=O)c1cccc(NC(=O)CCc2c(C)nn(-c3ccc(N4CCOCC4)nn3)c2C)c1	i	i	i	i	i
COc1ccc(C2=NN(C(=O)CSc3nc4ncc(Cl)cc4[nH]3)C(c3ccco3)C2)cc1 (centres undefined)	i	56µM	i	i	i
Cc1cc(C)nc(Nc2cccc3ccccc23)n1	i	nt	i	i	i
COc1ccc(NC(=O)CN2C(=O)CCn3nc(-c4cccn4C)cc32)cc1Cl	?	?	i	?	i
CCOC(=O)C1CCCN(C(=O)CNC(=O)Cn2ccc3ccccc3c2=O)C1 (centres undefined)	i	14µM	i	i	i
O=C(N/N=C/c1c(O)ccc2ccccc12)c1ccc(CO)nc1	56µM	56µM	i	3.2µM	i
O=C(CSc1nccc(=O)[nH]1)c1ccco1	i	?	i	i	i
SMILES	JMJD2A Tudor inh	G9a inh	GLS inhibitor	BAZ2B inh	HP1b binding inh
COc1ccc(OC)c(N/C(C)=C/C(=O)c2ccncc2)c1	?	40µM	i	?	i
Cc1ccc(/C=C/C(=O)Nc2ncc(C)s2)o1	i	13µM	i	?	i
Brc1ccc(CNc2cc3c(cc2Br)OCCO3)cc1	?	44.7µM	i	31.6µM	?
Nn1c(SCCOc2ccccc2)nnc1-c1cccnc1	i	50µM	i	i	i
Cc1cc2ccccc2cc1CN1CCCCC1	i	i	i	i	i
Nc1ncnc2c1ncn2C1CCCO1 (centres undefined)	i	i	i	i	i
Cc1ccccc1NC(=S)N/N=C/C(C)c1ccccc1 (centres undefined)	?	22.4µM	i	i	i
CCCCOc1ccccc1C1NC(=O)NC(C)=C1C(=O)OCc1ccco1 (centres undefined)	i	22µM	i	i	i
COc1ccc(N=Nc2nc3cc(Br)c(Br)cc3n2C)c(OC)c1	31.6µM	?	i	35.5µM	44.7µM
COc1ccc(C(CNC(=O)Cn2c(=O)oc3ccccc32)N(C)C)cc1 (centres undefined)	i	8.9µM	i	i	i
CC1CCCCN1C(=O)CSc1nc2ccccc2nc1Cc1ccc(Cl)cc1 (centres undefined)	i	i	i	i	i
O=C1NC(=S)N/C1=C\c1ccc(N2CCOCC2)cc1	20µM	?	i	i	i
Cc1ccc(C(=O)C(c2ccccc2)N2Cc3ccccc3C2=N)cc1 (centres undefined)	28µM	11µM	i	32µM	?
NC1=NCC2c3ccccc3Cc3ccccc3N12 (centres undefined)	nt	i	i	nt	nt
COC(=O)c1sc(NC(=O)c2ccco2)c(C#N)c1C	i	35.5µM	i	i	i
COc1cc(C(=S)N2CCOCC2)ccc1OC(=O)c1ccc(Br)cc1	i	i	i	i	i
COc1cccc(C(c2sc3ncnn3c2O)N2CCc3ccccc3C2)c1 (centres undefined)	i	7.1µM	i	i	i
Nc1ccc(NC(=O)c2cccs2)c(Cl)c1	i	i	i	i	i
Cc1cc(N2O[C@H]3C=C[C@@H]2C3)no1	79.4µM	nt	i	nt	i
COc1ccc(C(=O)Nc2cccc(/C=C(\CCC(=O)O)c3nc4ccccc4s3)c2)cc1	i[11.4 µM]	i[12.7 µM]	i	79µM	32µM
O=C(NC1CCCC1)C1c2ccccc2OCC(=O)N1C1CC1 (centres undefined)	nt	nt	i	nt	nt
CCCOC(=O)C1=C(C)NC2=C(C(=O)C(C(=O)OC)C(C)C2)C1c1ccc(N(CC)CC)cc1 (centres undefined)	i	3.5µM	i	?	i
O=C(NCC(=O)N1CCN(S(=O)(=O)c2c(F)cccc2F)CC1)c1ccccc1F	?	i	i	i	i
COc1ccc(N/N=C(/C)c2cnnc(-c3ccccc3)n2)cc1	79µM	1.4µM	i	i	i
CCc1cccc2sc(N3CCN(C(=O)C4CC4)CC3)nc12	i	i	i	i	i
Cc1ccc2c(c1)N(C(=O)C1CCN(S(=O)(=O)c3c(C)noc3/C=C/c3ccccc3F)CC1)CCO2	i	i	i	i	i
O=C(C[n+]1cccc2ccccc21)c1ccc(Br)cc1	i	i	i	i	i
